# Screening data (PubChem BioAssay)
# Most compounds without a hit are left out; they make up all but 4% or so of the library.
# TWEAK Fn14 block: TWEAK-Fn14 signaling inhibition; TWEAK-stimulated Fn14 reporter cells, luciferase luminescence, 8 h; inhibition, % at 10 µM; hit rate 2% among 360,000; AID 1159606; in the data active means inhibition above about 50%
# Peg3 prom inh: Peg3 promoter activity inhibition; inhibition, % at 20 µM; AID 588405; hit rate 1.7% among 360,000; HeLa PEG-Prom luciferase reporter, luminescence, overnight;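 active means inhibition of at least 50% at 20 µM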
# TROY signal inh: TROY signaling inhibition. Q293 LMP1-TROYcd NF-kB luciferase reporter, 4 h. inhibition, % at 10 µM. hit rate 0.98% among 360,000;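 active means compounds whose plate-normalised and pattern-corrected inhibition of the luciferase reporter signal at the single screening dose is 50% or more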
# KKLEB cytotox: counter-screen for CF NF-kB inhibitors: cytotoxicity | AID 602141 | hit rate 0.36% among 360,000 | KKLEB CF airway cells viability, ATPlite luminescence, overnight; hits give low values; cells stimulated with P. aeruginosa culture filtrate | activity change (cytotoxicity), % at 5 µM;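 active means corrected activity change at or below -50% at 5 µM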
# HIF-2a block: HIF-2a inhibition. 786-0 RCC cells HIF-2a reporter, luciferase luminescence, overnight. inhibition, % at 18.8 µM. hit rate 0.72% among 360,000;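 active means inhibition of the luminescence signal of 40% or more relative to plate controls, in a single-dose primary screen at 18.75 µM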
# CF NFkB block: cystic fibrosis NF-kB activation inhibition; KKLEB NF-kB-GFP reporter, PAF-induced, GFP fluorescence overnight; inhibition, % at 5 µM; hit rate 0.86% among 360,000; AID 588850;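 active means at least 50% inhibition at 5 µM, scaled per plate between neutral and stimulator controls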;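 further: PAF is a Pseudomonas aeruginosa culture filtrate used as stimulus; plate controls were PAF-stimulated DMSO wells for no effect and unstimulated DMSO wells for full effect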
# The depositor's hits bear a star; / = no result given.
SMILES,TWEAK Fn14 block,Peg3 prom inh,TROY signal inh,KKLEB cytotox,HIF-2a block,CF NFkB block
O=C(CSc1nnc(Nc2ccccc2)s1)Nc1cccc(S(=O)(=O)N2CCCCC2)c1,51*,-49,-2,-9,-66,11
COc1cc2nc(Nc3ccc(C)c(C)c3)nc(N)c2cc1OC,-36,56*,-43,-29,-17,-27
CCCNC(=O)N1C[C@H](O)COC[C@H]2O[C@@H](CC(=O)N[C@@H]3CCN(Cc4ccccc4)C3)CC[C@@H]21,/,/,/,/,11,/
Clc1ccc2nc(C3CCCCC3)c(CC3CCCCC3)n2c1,5,7,10,-3,-14,9
CC1=NNC(=O)/C1=C\c1cn(-c2ccccc2)nc1-c1ccc(F)cc1,100*,112*,75*,-83*,94*,91*
COc1ccc(NS(=O)(=O)c2ccc3c(c2)OCCO3)cc1OC,23,-1,1,12,12,-1
O=C(COc1ccc(Cl)c2cccnc12)N1CCOCC1,-17,-11,-10,13,-12,-22
Cc1nn(-c2ccccc2)c(Cl)c1/C=N/NC(=O)c1ccn[nH]1,50*,-180,-16,-13,-76,-5
COc1ccc2cc3cc(C(=O)N4CCN(Cc5ccc6c(c5)OCO6)CC4)oc3nc2c1,40,-9,54*,11,-13,-24
CCOc1ccc(N(CC(=O)NC2CCCCC2)C(=O)CNC(=O)c2cccs2)cc1,12,4,-11,8,-1,-6
COc1ccc(CN(C)C[C@@H]2OCCCC[C@H](C)Oc3ccc(NC(=O)Nc4ccc(F)cc4)cc3C(=O)N([C@H](C)CO)C[C@H]2C)cc1,0,74*,-6,-10,-19,-2
CCOc1ncccc1C(=O)Nc1cc(S(=O)(=O)N2CCCCC2)ccc1OC,-29,19,-8,-24,25,4
COc1ccc(O)c(C(=O)c2cnn(C(=O)c3cccc(S(=O)(=O)N(C)C)c3)c2)c1,35,-27,-19,17,-3,24
Cc1c(C(=O)Nc2ccc(F)cc2)oc2ccc(S(=O)(=O)N3CC(C)CC(C)C3)cc12 (stereo not drawn),54*,34,29,-28,21,6
O=C(CN1CCN(C(=O)c2ccco2)CC1)Nc1ccc2c(c1)OCCO2,64*,-22,53*,0,20,8
O=C(CCS(=O)(=O)c1ccccc1)Nc1cccc(-c2nc3ccccc3s2)c1,87*,-101,57*,26,-305,-88
CCc1cccc2c1NC(=O)C21N2CCCC2C(C(=O)c2ccc3ccccc3c2)C12C(=O)Nc1ccccc12 (stereo not drawn),39,-71,-6,-23,-251,10
CC(=O)c1cccc(NC(=O)Nc2nc(C)cc(C)n2)c1,-34,-246,-83,6,-139,-6
CCN(CC)c1ccc(N2C(=O)/C(=C/c3cccnc3)SC2=S)cc1,26,11,4,-39,8,56*
CCCCn1c(NS(=O)(=O)c2ccc(C)cc2)c(S(=O)(=O)c2ccccc2)c2nc3ccccc3nc21,47,-47,64*,-16,6,43
CCCCNC(=O)C1(C)CCCCN1C(=O)c1ccc(F)c(C)c1 (stereo not drawn),-9,-2,-16,-2,18,14
CCCCC(=O)NC(c1ccco1)c1cc(Cl)c2cccnc2c1O (stereo not drawn),26,49,21,-12,35,21
O=C(N/N=C/c1ccc(OC(F)F)cc1)c1cccc(S(=O)(=O)N2CCOCC2)c1,71*,3,10,6,4,-16
CCN(CC)C(=O)CSC(Nc1ccc(F)cc1)=C(C#N)C#N,-4,-8,-17,5,13,-2
COC(=O)N1C(=O)[C@](c2ccsc2)(C(C)C)N1C(=O)OC,42,22,14,-16,24,37
SMILES,TWEAK Fn14 block,Peg3 prom inh,TROY signal inh,KKLEB cytotox,HIF-2a block,CF NFkB block
O=C(Nc1ccncc1)Nc1cccc(Cl)c1,7,-93,-7,-5,-83,9
O=S(=O)(c1cnc(Cl)c(Cl)c1)N1CCCc2ccccc21,25,52*,-7,14,22,-8
O=C(NC(=S)NC(CO)Cc1ccccc1)c1ccc(F)cc1 (stereo not drawn),-22,-317,-52,12,-215,-5
Cc1cscc(C)c1=S,-7,-2,9,-2,11,-16
COCCN(CCOC)Cc1cc(=O)oc2cc(OC)ccc12,-5,-14,-13,3,0,3
CCN(CC(=O)Nc1c(F)cccc1F)C(=O)c1cc(C)nc2ccccc12,-5,14,15,-1,15,8
COc1ccc(NC(=O)C2(C)CCCN(C(C)=O)C2)cc1F (stereo not drawn),5,-7,-2,-2,5,-19
O=[N+]([O-])c1cc(S(=O)(=O)N2CCCC2)ccc1OCc1ccccc1,18,1,-22,-2,-5,7
CCN(CC(=O)Nc1ccc(OC)cc1)CC(=O)N1CC(=O)Nc2ccccc21,13,-6,-13,12,1,6
CCOC(=O)c1c(NC(C)=O)sc2c1CCN(Cc1ccccc1)C2,-25,9,-10,7,-6,16
COc1cc(/C=C2/SC(=Nc3ccc(O)cc3)NC2=O)cc(OC)c1O,18,18,6,-13,26,-12
O=C(NC(=S)Nc1ccc(N2CCCCC2)cc1)c1ccc2c(c1)OCCO2,55*,-63,77*,-5,-42,-1
CC(C)C[C@H]1CNC(=S)N1C[C@H]1CCCN1C[C@H](CC(C)C)N1C[C@H](Cc2ccc(O)cc2)N(CC2CCCCCC2)C1=S,-9,87*,30,-26,2,37
COCCNc1nc2cc(-c3cccc(C(F)(F)F)c3)sc2c(=O)n1C,-4,4,-5,-1,-8,2
CC[C@H](C)C1OC(=O)[C@@H](C)[C@@H](CC)NC(=O)[C@H](C)N(C)C(=O)C(C)(C)C(=O)C(C)NC(=O)[C@H](Cc2ccc(OC)cc2)N(C)C(=O)[C@H](C(C)C)N(C)C(=O)CNC(=O)[C@H](CC(C)C)N(C)C(=O)CNC1=O (stereo partly drawn),12,92*,54*,-94*,34,96*
CCCCCCCn1c(=O)c(C(=O)OC)c(N)c2ccccc21,51*,16,39,-1,28,8
CN1CCN(C(=O)c2ccc(S(=O)(=O)N(C)c3ccccc3)cc2)CC1,-1,-2,-10,-10,-5,35
OC(c1cccc(Cl)c1)c1nc(-c2ccoc2)cs1 (stereo not drawn),16,7,17,4,-9,-46
CCOc1cccc(/C=C/c2ccc3cccc(O)c3n2)c1O,2,97*,-67,14,-243,-35
